# Measured values published in PubChem BioAssay (NCI).
# About 79,000 compounds went through this panel and 15% of them were active in at least one assay; those are over-represented in the sample as a whole. A number with no mark means an inactive call. Activity calls are given as the source filed them. No stated cut-off is given here; in the data, active means growth inhibition above about 70%; inactive means the rest.
# Experiment: NCI Yeast Anticancer Drug Screen. Data for the mec2-1 strain (AID 157)
# Conditions: S. cerevisiae mec2-1 strain, hits give high values
# Procedure: Growth inhibition of yeast strains with defined genetic alterations is measured as a screen for potential anti-cancer activity. Selected strains with alterations in DNA damage repair or cell cycle control were exposed to compounds and growth inhibition was measured relative to vehicle treated controls. The strain used in this assay is mec2-1
# [1] = at 5.0 µM (retest, dose inferred, filed as 0.5)
# [2] = at 50.0 µM (retest, dose inferred, filed as 5.0)
Compound,growth inhibition [1],growth inhibition [2],growth inhibition (at 50.0 µM)
BrCC(Br)Cc1ccc2c(c1)OCO2 (configuration not stated),2%,25%,-7.35%
CCc1ccc(C(=O)O)c2ccccc12,8%,48%,24.9%
NC(N)=N/N=C(\c1ccc(F)cc1)c1ccc(C(F)(F)F)cc1,-3%,96% (active),30.2%
COc1cccc(C2Nc3ccccc3C(=O)N2N2CCOCC2)c1 (configuration not stated),1%,6%,-7.2%
Nc1ccc2nc3ccccc3nc2c1,-11%,60%,81% (active)
O=C(Nc1ccccc1)O/N=C1/CCCC/C1=C\c1ccccc1,41%,85% (active),90.1% (active)
Cc1ccc(N=C2SC(=S)N(CCC[N+](C)(C)C)C2=Nc2ccc(C)cc2)cc1,-18%,100% (active),99.5% (active)
Oc1ccc(-c2ccc3ccccc3c2)cc1,6%,97% (active),99.3% (active)
O=C1C(Cl)=C(c2ccc([N+](=O)[O-])cc2)C(=O)c2c(O)cccc21,100% (active),99% (active),93.3% (active)
CN(C)CCCc1ccc2oc3ccccc3c2c1,4%,39%,40.7%
O=C1OC(=O)c2ccc([N+](=O)[O-])c3cccc1c23,2%,9%,51.6%
O=C1c2ccccc2C(=O)c2sc(Nc3ccc(Cl)c(Cl)c3)nc21,86% (active),98% (active),92.8% (active)
CN(C)c1ccc2c(NCCCCCCNc3ccnc4cc(N(C)C)ccc34)ccnc2c1,7%,97% (active),91.2% (active)
COC(=O)C(=O)N(c1cc(C)ccc1C)c1cc(C)ccc1C,1%,73% (active),95.3% (active)
